Source: PubChem BioAssay (several laboratories)
NR0B1 inh: DAX1 (NR0B1) inhibitors, primary screen, cell-based, HEK293, Gal4-DAX1, luciferase luminescence | Nuclear receptor subfamily 0 group B member 1 (Homo sapiens), P51843 | HEK293 Gal4-DAX1 luciferase reporter | inhibition, % at 6.75 µM | 340,000 tested, 0.99% active;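 active = inhibition above the mean over all tested compounds plus 3 SD, cut at about 4.2% in these data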;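 note: inhibition shows as a rise in luminescence from relieved DAX1 repression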
HSF1 inh: HSF1 inhibitors in luciferase reporter cells, primary screen, cell-based, NIH3T3, luminescence. NIH3T3-HGL HSE-luciferase, MG132-induced, luminescence 8 h; active compounds read low. activity change, negative = inhibition, % at 7.5 µM (by protocol). 300,000 tested, 0.77% active. AID 2098, 2009;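 active = more than half of replicate wells show activity change below -50%, luminescence cut by over half; inconclusive = some wells, but at most half, below -50%; inactive = no replicate well below -50%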;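 note: luciferase reports HSF-1 transcriptional activity via heat shock element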
HSP90 inh: HSP90 inhibitors, primary screen, cell lysate, luminescence | Rabbit reticulocyte lysate, luciferase refolding luminescence, 3 h | inhibition, % at 5.6 µM | 290,000 tested, 0.91% active | AID 1789, 2009;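 active = inhibition above the screen-wide mean plus 3 SD, computed separately per campaign, cut at about 16% in these data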;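 note: inhibitors lower the luminescence because luciferase stays unfolded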
FXN GAA850 act: FXN promoter activators, primary screen, cell-based, luciferase luminescence, HEK293 lucGAA850. HEK293 lucGAA850 FXN promoter luciferase reporter, 24 h; percent of 10 µM SAHA response. activation, % at 6 µM. 360,000 tested, 0.56% active. AID 540364, 2011;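 active = activation above the average of all compounds screened plus 3 SD, cutoff fixed separately per campaign, cut at about 7.5% in these data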
HSF-1 act: HSF-1 activators, primary screen, NIH3T3-HGL cells, MG132 stress, luminescence, single point; AID 504408, 2011; 300,000 tested, 1.7% active; NIH3T3-HGL HSF-1 luciferase reporter, 8 h; 100% = twice DMSO control signal; activation, % at 9 µM;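 active = mean replicate activation of at least 50% with a set share of replicates each reaching 50%; inconclusive = only one of those two conditions met; inactive = mean below 50% and too few replicates reaching it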
AHR act: AHR activators, primary screen, cell-based, luminescence, luciferase reporter, human | AHR-responsive luciferase reporter cells | 320,000 tested, 2.5% active | Aryl hydrocarbon receptor (Homo sapiens), P35869 | activation, % at 5 µM | AID 2796, 2010; in the data active = activation above about 47%
Target sequence (P35869 whole entry, looked up): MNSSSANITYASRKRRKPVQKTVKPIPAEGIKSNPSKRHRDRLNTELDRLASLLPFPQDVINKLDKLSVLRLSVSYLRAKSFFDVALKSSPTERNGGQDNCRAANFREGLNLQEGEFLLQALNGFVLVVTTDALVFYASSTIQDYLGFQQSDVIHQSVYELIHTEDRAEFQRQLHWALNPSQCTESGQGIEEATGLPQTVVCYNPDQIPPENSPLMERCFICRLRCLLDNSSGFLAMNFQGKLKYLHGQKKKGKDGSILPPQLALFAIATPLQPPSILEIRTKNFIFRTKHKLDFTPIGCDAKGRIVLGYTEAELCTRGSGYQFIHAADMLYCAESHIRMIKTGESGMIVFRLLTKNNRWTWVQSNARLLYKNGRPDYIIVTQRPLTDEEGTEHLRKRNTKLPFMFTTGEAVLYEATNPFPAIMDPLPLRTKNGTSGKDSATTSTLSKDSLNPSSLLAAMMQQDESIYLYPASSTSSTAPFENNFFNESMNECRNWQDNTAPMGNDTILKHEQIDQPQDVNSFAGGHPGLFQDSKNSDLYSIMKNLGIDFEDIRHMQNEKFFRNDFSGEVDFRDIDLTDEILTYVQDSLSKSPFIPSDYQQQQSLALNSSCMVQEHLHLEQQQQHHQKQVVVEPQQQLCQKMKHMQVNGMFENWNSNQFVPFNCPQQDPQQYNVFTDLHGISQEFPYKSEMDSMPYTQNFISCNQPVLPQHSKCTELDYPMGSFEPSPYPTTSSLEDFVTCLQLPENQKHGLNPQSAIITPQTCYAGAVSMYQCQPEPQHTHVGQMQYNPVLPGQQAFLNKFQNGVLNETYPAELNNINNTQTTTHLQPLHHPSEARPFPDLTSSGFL
Each line names hits and unclear results; the compound was inactive in the other large screens. An excerpt weighted towards active compounds, which were near 5.9% of everything screened.

CCCSc1nc(-c2ccccc2)cc(C(F)(F)F)c1C#N	none
O=C(CSc1ccc2nnc(-c3ccccn3)n2n1)Nc1nccs1	AHR act 55.0
CCOC(=O)C1=C(COC(=O)/C=C/c2ccccc2F)NC(=O)NC1C (stereo not given)	none (no result: HSP90 inh)
COc1ccc(CC(=O)NNC(=O)c2ccncc2)cc1	none
Cc1ccc(-n2ncc(-c3n[nH]c(=S)o3)c2N)cc1C	none (no result: HSF1 inh, HSP90 inh, HSF-1 act, AHR act)
O=C(/C=C/c1ccccc1)NC(=S)Nc1ccc(CN2CCOCC2)cc1	HSF-1 act 73.0
CC[C@]12c3[nH]c4ccccc4c3CCN1C(=O)C(CC(=O)NCc1cccc(C(F)(F)F)c1)C[C@@H]2C(=O)N1CCN(C(=O)c2ccco2)CC1 (stereo not given in full)	none (no result: HSF1 inh, HSP90 inh, HSF-1 act)
COc1ccc(NC(=S)NNc2ccc(S(=O)(=O)Nc3ccccc3C(=O)O)cc2[N+](=O)[O-])cc1	HSP90 inh 20
c1ccc(CC2CCN(c3ncnc4sccc34)CC2)cc1	none (no result: AHR act)
Cc1ccc(C)c(OCC(=O)O/N=C(\N)c2ccccn2)c1	none
O=C(CSc1nnc(-c2ccccn2)o1)Nc1ccccc1Cl	HSF-1 act 51.4
CCCOc1ccc(-c2c(C(=O)N/N=C/c3ccccc3OCC)nnn2-c2nonc2N)cc1	HSF1 inh -68.5
O=C(Nc1ccccc1O)c1ccc([N+](=O)[O-])cc1	AHR act 70
CCOC(=O)N1CCN(C(=O)c2ccc3c(=O)n(-c4ccc(OC)cc4)c(=S)[nH]c3c2)CC1	HSF-1 act 52
CSc1ncc(C(=O)Nc2cccnc2)c(C(F)(F)F)n1	HSF1 inh -79 (no result: AHR act)
COC(=O)c1ccc(NC(=O)c2ccc3nccnc3c2)cc1	none
COc1ccc2c(c1)CCC1C2=NN(/C(C)=C\C(C)=O)C1c1ccc(F)cc1 (stereo not given)	AHR act 60
O=C(NCCN1CCCCC1)Nc1ccccc1Cl	HSF1 inh -82.6
COc1ccc(OC)c(NC(=O)c2cc3ccccc3o2)c1	AHR act 61
O=c1cc(CSc2ccc(Cl)cc2)nc(-c2ccccc2)[nH]1	none (no result: NR0B1 inh)
Nc1cc(C(F)(F)F)ccc1-n1cccc1	none
O=C(Nc1nc2cc3c(cc2s1)OCCO3)c1cccc(N2C(=O)CCC2=O)c1	AHR act 52.2
Nc1ccc2c(c1Cl)C(=O)c1ccc(N)c(Cl)c1C2=O	FXN GAA850 act 8.4 (no result: AHR act)
O=C1N(c2ccccc2)CCN1c1ccccc1	HSF-1 act inconclusive
COC(=O)c1ccc(C(=O)OC)c(NC(=O)C(C)(C)C)c1	HSF-1 act 66.6
Cc1ccc(F)c(S(=O)(=O)NC(=O)C2(C)CCN2C(=O)COc2ccc(Cl)cc2)c1 (stereo not given)	none (no result: NR0B1 inh, HSF1 inh, HSP90 inh, HSF-1 act, AHR act)
Cc1ccccc1NC(=O)n1ncc2cc(Cl)ccc21	none
O=C(N=Nc1c(O)[nH]c2ccccc12)c1cccs1	HSF-1 act 76
CC1(CC(=O)N/N=C/c2ccc(OCc3ccc(Cl)cc3Cl)cc2)OCCCO1	HSF-1 act 53.6
O=C(NCCC(=O)N(CCc1ccccc1)Cc1ccccc1)c1ccccc1Cl	none (no result: HSP90 inh)
CCOC(=O)c1[nH]c(C)c(C(=O)Nc2ccc(C)c(C)c2)c1C	none
COc1cccc(CNC(=O)C2CCCN(c3cnccn3)C2)c1 (stereo not given)	none
CCOC(=O)c1[nH]c(C)c(C(=O)Nc2ccc(F)cc2)c1C	HSF-1 act 57
COc1ccc2nc(NC(=O)Nc3cccc4ccccc34)sc2c1	AHR act 64
[O-]c1n[n+](-c2ccc(Cl)cc2)cc2ccccc12	none
COc1ccc(-c2ccc(SCc3ccccn3)nn2)cc1OC	none
Cc1ccc(S(=O)(=O)N(CC(=O)NCc2ccncc2)Cc2ccc(F)cc2)cc1	none
O=C(Nc1cc(S(=O)(=O)N2CCCC2)ccc1OCC(F)(F)F)c1ccncc1	none (no result: HSF1 inh, HSP90 inh, HSF-1 act, AHR act)
Cc1noc(C)c1S(=O)(=O)N1CCN(S(=O)(=O)c2ccccc2C#N)CC1	NR0B1 inh 7.8
COC(=O)c1cccc(NC(=O)Nc2ccc(Cl)c(Cl)c2)c1	none
O=C(CN1C(=O)NC2(CCCc3ccccc32)C1=O)Nc1cccc(S(=O)(=O)N2CCCCC2)c1 (stereo not given)	HSF-1 act 58.2
CCC1CCc2c([nH]c3ccccc3c2=O)O1 (stereo not given)	none
CC1=NN(c2ccc(C(F)(F)F)cn2)C(=O)C1	AHR act 51
COc1ccc(-c2nc(SC(C)C(=O)NC3CC3)n[nH]2)cc1 (stereo not given)	NR0B1 inh 4.5 (no result: HSF1 inh, HSP90 inh, HSF-1 act, AHR act)
Cc1nnc(SCC(=O)Nc2nsc(-c3ccc(C(C)(C)C)cc3)n2)s1	NR0B1 inh 4.4, HSF-1 act 51
CN(Cc1ccccc1Cl)C(=O)CCNC(=O)c1ccco1	NR0B1 inh 10.3 (no result: HSF1 inh, HSP90 inh, HSF-1 act, AHR act)
O=c1[nH]c2ccccc2c(O)c1Cc1ccccc1	NR0B1 inh 4.7
Cc1nc2c3cnn(-c4ccccc4)c3ncn2n1	AHR act 68.5
Cc1ccc(C(=O)NC(=S)Nc2cc(-c3nc4ccccc4s3)ccc2C)cc1	HSF-1 act 59.0
Cc1c(C(=O)OCC(=O)Nc2ccc(N3CCOCC3)cc2)oc2ccccc12	none (no result: HSP90 inh)
CCOC(=O)c1c(NC(=O)CSc2nc3ccccc3o2)sc(C)c1C	HSF-1 act 144
C#CCN1N=C(c2ccc(C)cc2)CSC1=O	none (no result: NR0B1 inh, HSP90 inh)
O=C(NNC(=O)c1ccccc1Br)c1ccccc1Cl	NR0B1 inh 5.5
CCOc1cc2c(cc1OCC)C(c1ccc(OC)cc1)N(c1ccccc1)C(=O)C2 (stereo not given)	HSF1 inh -85.1
Cc1cc(C)nc(N2CCCC(C(=O)Nc3ccc4nc(C)c(C)nc4c3)C2)n1 (stereo not given)	HSF-1 act 57
C/C(=N\Nc1ncc(Cl)cc1Cl)c1ccc2c(c1)OCO2	none (no result: HSF1 inh, HSF-1 act)
C=CCn1c(=N)n(CC(=O)c2ccc(Br)s2)c2ccccc21	AHR act 80
O=C(O)/C=C/C(=O)c1ccc2c(c1)CCc1ccccc1-2	HSF-1 act 175.2 (no result: HSP90 inh)
O=C(O)CSCC(=O)N1N=C2/C(=C/c3ccccc3)CCCC2C1c1ccccc1 (stereo not given)	AHR act 49
CC12CCC(C/C1=N\N=C1\NC(=O)/C(=C\c3ccc(Cl)cc3)S1)C2(C)C (stereo not given)	HSF1 inh -94.2
O=S(=O)(Nc1cccc2ncccc12)c1cccc(C(F)(F)F)c1	none (no result: HSF1 inh, HSP90 inh, HSF-1 act)
